# Results as given in article PMC4336329 (PLoS ONE, 2015).
# Screen size: about 310,000 compounds; about 14,000 (4.5%) showed an effect of 50% or more. The effect is printed as a negative number. Shown is part of a subset that was picked to be rich in strong results.
# Molecular target: human ether-à-go-go-related gene (hERG) potassium channel (human, UniProt Q12809)
# Experiment: primary screen, population patch clamp on CHO cells stably expressing hERG; higher = less effect of the substance
# 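Also: peak tail current of the secondary pulse compared with the same well before compound.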
# Sequence of human ether-à-go-go-related gene (hERG) potassium channel (Q12809 whole entry, looked up): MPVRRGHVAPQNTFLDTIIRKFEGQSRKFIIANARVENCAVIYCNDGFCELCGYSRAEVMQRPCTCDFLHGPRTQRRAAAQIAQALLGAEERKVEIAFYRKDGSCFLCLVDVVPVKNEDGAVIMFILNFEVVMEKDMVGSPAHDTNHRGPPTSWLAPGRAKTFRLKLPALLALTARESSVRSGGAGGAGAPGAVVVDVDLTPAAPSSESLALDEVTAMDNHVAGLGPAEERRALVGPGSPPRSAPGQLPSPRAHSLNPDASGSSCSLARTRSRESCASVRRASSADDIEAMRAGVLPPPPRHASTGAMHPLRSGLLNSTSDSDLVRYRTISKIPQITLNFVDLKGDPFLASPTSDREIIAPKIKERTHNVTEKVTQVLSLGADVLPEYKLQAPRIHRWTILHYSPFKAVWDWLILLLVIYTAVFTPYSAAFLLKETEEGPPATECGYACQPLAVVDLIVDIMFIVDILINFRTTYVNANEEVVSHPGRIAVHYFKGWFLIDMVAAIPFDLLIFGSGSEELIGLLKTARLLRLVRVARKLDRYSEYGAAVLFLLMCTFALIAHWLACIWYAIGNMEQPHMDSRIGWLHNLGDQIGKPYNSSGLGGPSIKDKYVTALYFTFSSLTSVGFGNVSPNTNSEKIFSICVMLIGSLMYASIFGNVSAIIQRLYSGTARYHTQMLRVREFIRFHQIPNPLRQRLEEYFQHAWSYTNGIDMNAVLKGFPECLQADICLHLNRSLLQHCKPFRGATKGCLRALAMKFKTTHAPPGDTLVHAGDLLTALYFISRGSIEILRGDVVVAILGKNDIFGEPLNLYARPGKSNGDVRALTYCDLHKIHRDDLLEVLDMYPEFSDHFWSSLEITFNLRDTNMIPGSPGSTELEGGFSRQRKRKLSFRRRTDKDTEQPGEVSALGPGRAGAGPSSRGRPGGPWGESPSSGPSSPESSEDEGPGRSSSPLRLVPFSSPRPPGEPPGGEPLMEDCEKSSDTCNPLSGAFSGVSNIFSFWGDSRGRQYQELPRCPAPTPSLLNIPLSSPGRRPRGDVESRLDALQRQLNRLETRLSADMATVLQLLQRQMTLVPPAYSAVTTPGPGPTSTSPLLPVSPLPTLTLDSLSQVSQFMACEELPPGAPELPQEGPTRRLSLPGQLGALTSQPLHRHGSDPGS
row,Compound,"hERG current change (%, negative = inhibition) at 10uM"
1,O=S(=O)(c1ccc(Cl)cc1Cl)N1CCCC1c1cccnc1 (stereo not drawn),7.32%
2,O=C(NNC(=S)Nc1ccccc1)c1cccc(S(=O)(=O)N2CCOCC2)c1,15.3%
3,Cc1cccc(N2CCN(CCc3ccccc3)CC2)c1C,-75.1%
4,CC(C)(C)c1ccc(C(=O)N2CCC(C(=O)NC3CCCCCC3)CC2)cc1,-40%
5,COC(=O)C1=C(c2ccc(OC(F)(F)F)cc2)C[C@@H]2CC[C@H]1N2C(=O)N1CCCCC1,-56.3%
6,O=C(COc1ccccc1Cl)Nc1ccc(CN2CCCCC2)cc1,-33.7%
7,CC(=O)Nc1ccc(S(=O)(=O)N2CCN(Cc3cccc([N+](=O)[O-])c3)CC2)cc1.O=C(O)C(=O)O,-3.41%
8,CC1(C(=O)N2CCC(CO)(Cc3cccc(C(F)(F)F)c3)CC2)CC1,4.02%
9,CSCC(C)N1CCC(CCC(=O)NC2CC2)CC1 (stereo not drawn),-18.1%
10,Cl.Fc1ccc(OCCCCN2CCOCC2)cc1,-4.81%
11,CC(=O)c1ccc2c(c1)OCCOCCOc1ccc(C(C)=O)cc1OCCOCCO2,-76.6%
12,CCN(CC)S(=O)(=O)c1cccc(-c2nnc(SC(C)C#N)n2Cc2ccccc2)c1 (stereo not drawn),-7.34%
13,Cn1c(CN2CCN(c3cccc(Cl)c3)CC2)nc2ccccc21,-44.7%
14,COc1ccc(NC(=O)NC2(C(=O)N3CCN(C)CC3)CCCCC2)cc1,9.88%
15,CC(=O)Nc1ccc(Nc2ncnc3c2cnn3-c2cccc(C)c2)cc1,10%
16,CSc1ccc(CNc2cccc3ccccc23)cc1,2.23%
17,C/C=C/c1ccc(OCC(O)CN2CCCCCCC2)c(OC)c1 (stereo not drawn),-35.4%
18,CC(C)Cc1ccc(C(C)C(=O)Nc2nccs2)cc1 (stereo not drawn),-1.33%
19,CN(C)C(CNC(=O)c1ccc2ccccc2n1)c1ccccc1 (stereo not drawn),11.1%
20,COc1ccc(C(=O)N2CCN(c3ccc([N+](=O)[O-])c(-n4nc(C)cc4C)c3)CC2)cc1,-78.2%
21,O=C(CSc1ncn(-c2ccccc2)n1)c1cccs1,-3.5%
22,O=C(Nc1c2c(nn1-c1ccc([N+](=O)[O-])cc1)CS(=O)(=O)C2)c1ccco1,-64.7%
23,CN(C)CCCNCCCCNC(=O)/C=N/O,0.266%

row,Compound,"hERG current change (%, negative = inhibition) at 10uM"
1,Cc1cc(C)n2cc(CSc3ncn[nH]3)nc2n1,0.809%
2,COc1ccc(CCNC(=O)c2cc(-c3ccco3)nc3ccccc23)cc1,2.98%
3,COc1ccc(-n2ncc3c(=O)n(CC(=O)N(C(C)C)C(C)C)cnc32)cc1,0.562%
4,O=C(N/N=C/c1ccco1)C1CCCC1,22.1%
5,COc1ccc(NS(=O)(=O)c2cccc(C(=O)NC3CCN(Cc4ccccc4)CC3)c2)cc1,-46.7%
6,Cc1nn(Cc2ccc(Cl)cc2)c(C)c1NC(=O)c1cc(C(C)C)on1,5.88%
7,CCCCC1=CC2=CC(=O)C(C)(OC(=O)CC)C(=O)C2=CN1CCc1ccccn1 (stereo not drawn),-4.43%
8,O=[N+]([O-])c1ccc(N2CCN(S(=O)(=O)c3cnc[nH]3)CC2)cc1,-59.8%
9,CCCCNC(=O)CSc1nc2cc3c(cc2c(=O)n1CCCN(CC)CC)OCO3,-62.6%
10,COc1ccc(C(=O)C2CCCN(Cc3ccc(C#CCCO)cc3)C2)c(OC)c1 (stereo not drawn),-51.2%
11,O=C(/C=C/c1cccs1)Nc1nccs1,15.8%
12,CN(CC(=O)Nc1ccc(SC(F)F)cc1)C1CCCCC1,-70%
13,O=C(CCC1CCCN(Cc2ccc(O)c(Cl)c2)C1)NCc1ccccc1F (stereo not drawn),-43.2%
14,CCC(c1nnnn1Cc1ccc(F)cc1)N(CCCO)Cc1cc2cc3c(cc2[nH]c1=O)OCO3 (stereo not drawn),-17.5%
15,O=C(Nc1ccc(O)cc1)C1CCCO1 (stereo not drawn),16.4%
16,NNC(=O)C1CC1c1ccc(Cl)cc1 (stereo not drawn),9.11%
17,CC(C)(C)C(=O)Cn1ncc(N2CCOCC2)c(Br)c1=O,-0.203%
18,O=C(O)CCC(=O)N1CCOc2ccc(Cl)cc21,2.92%
19,FC(F)(F)c1cccc(Cn2c3[n+](c4ccc(C(F)(F)F)cc42)CCCCC3)c1.[Cl-],-17.6%
20,Cc1cc(C)cc(N2C(=O)CC(N3CCOCC3)C2=O)c1 (stereo not drawn),14.9%
21,O=C(Nc1cccc(S(=O)(=O)N2CCCCC2)c1)C1CC1,-10.6%
22,CC(=O)N1N=C(c2cccs2)CC1c1cccs1 (stereo not drawn),5.99%
23,COc1ccc(/C=C(\C#N)C(=O)NC(C)c2ccccc2)cc1O (stereo not drawn),-24.2%

row,Compound,"hERG current change (%, negative = inhibition) at 10uM"
1,O=C(CN1CCN(c2ccccc2)CC1)Nc1ccc2c(c1)OCCO2,5.46%
2,O=C(Nc1ccc(N2CCOCC2)cc1)c1ccc(-c2ccccc2[N+](=O)[O-])o1,15.9%
3,CN(Cc1cnn(C)c1)Cc1nc(-c2ccc(Cl)cc2)no1,-4.26%
4,Cc1ccc(C(=O)Oc2cccc(NC(=O)c3ccccc3)c2)cc1C,19.2%
5,CCCOc1ccc(C(=O)NNC(=O)c2cccc(S(=O)(=O)N3CCN(C(C)=O)CC3)c2)cc1OC,-13.8%
6,O=C(CCC1CCN(Cc2ccccc2O)CC1)NC1CC1,-23.7%
7,Cc1cc(=O)oc2cc(OS(C)(=O)=O)ccc12,4.31%
8,CN(C)CCCN(C(=O)c1ccc(S(=O)(=O)N2CCc3ccccc3C2)cc1)c1nc2c(F)cccc2s1.Cl,4.85%
9,CC(C)=CCN1CCN(Cc2cn[nH]c2C2CCCCC2)CC1CCO (stereo not drawn),0.0652%
10,COc1cc2ncnc(NCc3ccc(C)o3)c2cc1OC,-11.5%
11,CN(CC(=O)NC(=O)NCc1ccco1)Cc1nc2ccccc2c(=O)[nH]1,-3.41%
12,CCC1CCc2sc(C(=O)NCC(c3ccc(OC)cc3)N3CCCC3)cc2C1 (stereo not drawn),-71%
13,CC(C)(/C=N/O)N(O)C=C1C=CC(=O)C=C1,5.81%
14,Cc1ccc(N2CC(C(=O)Nc3nccs3)CC2=O)cc1 (stereo not drawn),-5.15%
15,CN(C)CCN(C(=O)c1ccc(S(=O)(=O)N(C)CC2CCCO2)cc1)c1nc2cc3c(cc2s1)OCO3.Cl (stereo not drawn),-43.2%
16,O=C1CC2(CCCC2)C(=O)N1CN1CCN(S(=O)(=O)c2ccc(Cl)c(Cl)c2)CC1,3.53%
17,Cc1ccc(S(=O)(=O)N2CCCC2CNC(=O)c2ccc(F)c(F)c2)cc1 (stereo not drawn),-52.5%
18,CCc1ccc(CN(C)C(=O)CCc2nc3ccccc3n(-c3ccc(OC)cc3)c2=O)cc1,-0.36%
19,Nn1c(SCC(=O)Nc2ccc(F)cc2)nnc1-c1ccccn1,-53.6%
20,O=[N+]([O-])c1cc(N=Nc2ccc3ccccc3c2)ccc1O,12.8%
21,CCSc1nnc(-c2cccc(S(=O)(=O)N(C)C)c2)n1-c1cc(OC)ccc1OC,-49.8%
22,CCC(c1nnnn1Cc1ccco1)N1CCN(C(=O)c2ccco2)CC1.Cl (stereo not drawn),-20.6%
23,COc1ccccc1NS(=O)(=O)c1ccc(C(=O)NCC2(N(C)C)CCCCC2)cc1,3.78%

row,Compound,"hERG current change (%, negative = inhibition) at 10uM"
1,CC1(C)OC(=O)C(=CNc2cccc(C(=O)O)c2)C(=O)O1,18.7%
2,CCN(CC)S(=O)(=O)c1ccc(NC(=O)CNC2CCCCC2)cc1.O=C(O)C(=O)O,-7.08%
3,O=C(CN1CCCC1)Nc1ccc(Cl)cc1C(=O)c1ccccc1.O=C(O)C(=O)O,-46.8%
4,COc1ccc(S(=O)(=O)N(C)C)cc1NC(=O)COC(=O)c1nc2nccc(C)n2n1,9.68%
5,COc1ccc(NCc2nnc(SCC(=O)Nc3ccccc3)n2C)cc1,-12.5%
6,Cc1c(CC(=O)O)c(=O)oc2c(C)c(OCc3c(F)cccc3Cl)ccc12,5.53%
7,CCn1c(-c2ccccc2)c[nH]c1=S,15.4%
8,CCOC(=O)N1CCN(C(=O)c2ccc(OCC)cc2)CC1,-28.3%
9,Cc1cc(C)c(C)c(S(=O)(=O)NCc2ccc(C(=O)N3CCN(C)CC3)cc2)c1C,-4.7%
10,COc1ccc(CCNC(=O)C(=O)NCc2ccc(C)cc2)cc1OC,-1.57%
11,O=C(NCc1ccncc1)c1cc(F)c(F)cc1Cl,14.2%
12,CCOc1ccc(CNc2ccc3c(c2)ncn3C)cc1,-46.6%
13,COc1ccc(-c2nc(CN3CCN(C(=O)c4ccco4)CC3)c(C)o2)c(OC)c1C,-18%
14,Cc1ccc(S(=O)(=O)c2nc(-c3cccs3)oc2NCCCN(C)C)cc1,-67.8%
15,S=C(NCc1ccc2c(c1)OCO2)NC1CCN(Cc2ccccc2)CC1,20.6%
16,C#CC[N+](C)(C)CCCCCCCCC.[Br-],-54.9%
17,CCN(CC)C(=O)C1CCCN(c2ccc([N+](=O)[O-])cc2/C=N/NC(=O)c2cccc([N+](=O)[O-])c2)C1 (stereo not drawn),-55.3%
18,COc1ccc(CN(C)C(=O)c2oc3ccccc3c2CSC)cc1F,14.4%
19,COc1ccc(CCn2c(=N)c(C(=O)NCC3CCCO3)cc3c(=O)n4ccccc4nc32)cc1 (stereo not drawn),-77.9%
20,COc1ccc(CCNC(=O)COc2ccc([N+](=O)[O-])cc2)cc1,-31.1%
21,O=C(Nc1cccc(-c2cccc(F)c2)c1)C1CCN(C2CCOCC2)CC1,-75%
